Records with an inconclusive call do not appear. Where a call stands in place of a potency, no number is given. A structure can be active in one record and inactive in another. Activity calls are given as the source filed them. Calls come from the whole dose curve; as a rule, active = well fitted cell-killing curve with a large enough effect in the repeat runs; inconclusive = weak or mixed curves; inactive = flat fitted curve, though single readings scatter.

Results on 40 molecules are retold here after PubChem BioAssay (Tox21).
Potency is the fitted concentration of half-maximal effect.

A short description of this experiment: qHTS assay to identify small molecule antagonists of the estrogen related receptor (ERR) signaling pathway from Tox21 library - cell viability counter screen (AID 1224834). Note: nearly all actives have a fitted effect of over 30% in size. To be noted: ERR reporter cells viability, CellTiter-Fluor, 17.5 h; series mostly up to 92.4 µM. The source says: National Center for Advancing Translational Sciences [NCATS]
NIH Chemical Genomics Center [NCGC]
U.S. Environmental Protection Agency [EPA]
National Institutes of Environmental Health Sciences [NIEHS]
National Toxicology Program [NTP]
U.S. Food and Drug Administration [FDA]
Estrogen related receptors (ERRs), the first orphan nuclear receptors discovered, play an important role in the control of cellular energy metabolism. ERRs are required for high-energy production in response to the environmental challenges. ERR-alpha was also identified as an adverse marker for breast cancer progression; ERR-alpha-positive tumors have a poor prognosis. To screen and to identify environmental compounds that perturb the ERR signaling pathways could provide valuable information for potential therapeutic or preventive measures in the treatment of metabolic disease. To differentiate true ERR antagonists or agonist from cytotoxic substances, the assay is multiplexed with cell viability assay.
Tox21 Assay Protocol Summary:
The ERR cells were dispensed at 2,000 cells/5 ul/well in 1536-well white plates using a Multidrop dispenser. After the assay plates were incubated at a 37 C/5% CO2 incubator for 6 hours, 23 nL of compounds dissolved in DMSO, positive and negative controls or DMSO only was transferred to the assay plate by a pin tool. The plates were incubated at 37 C for 17.5 hours. 1 ul/well of CellTiter-Fluor reagent was added into the assay plates using a Flying Reagent Dispenser. After 30-minute incubation at 37 C/5% CO2, the fluorescence intensity in the plates was measured using a ViewLux plate reader.
For `CO[Si](CCCNCCN)(OC)OC`, the Potency entry was “inactive”.
To `C=C1C[C@]23C[C@@]1(O)CC[C@H]2[C@@]12C=C[C@H](O)[C@@](C)(C(=O)O1)[C@H]2[C@@H]3C(=O)O` belongs “inactive”; to `CCCCCCCCCCCCCC(=O)O`, “inactive”.
As to `COc1ccc2cc3[n+](cc2c1OC)CCc1cc2c(cc1-3)OCO2`, the Potency is 27.5 µM (active).
`O=c1n(CCCN2CCN(c3cccc(Cl)c3)CC2)nc2ccccn12`: the Potency entry was “inactive”.
The same measure for `COC(=O)OC`: “inactive”; for `COC(=O)/C=C\C(=O)OC`: “inactive”; for `CC(=O)OC(C)(C)C1CC=C(C)CC1` (stereo not given): “inactive”.
For `N#CCC(=O)O`, the Potency result is “inactive”.
For the molecule `COc1ccc([C@@H]2CC(=O)c3c(O)cc(O[C@@H]4O[C@H](CO[C@@H]5O[C@@H](C)[C@H](O)[C@@H](O)[C@H]5O)[C@@H](O)[C@H](O)[C@H]4O)cc3O2)cc1OC`, the Potency result was “inactive”.
The same measure for `COc1c(Cl)ccc(Cl)c1C(=O)O`: “inactive”; for `CCCCCC(C)=O`: “inactive”.
For `COCN(COC)c1nc(N(COC)COC)nc(N(COC)COC)n1`, the Potency result is “inactive”.
To `Cc1ccncc1` belongs “inactive”.
`Cc1nnc(NS(=O)(=O)c2ccc(N)cc2)s1`: the Potency result was “inactive”.
Regarding `Cc1cc(C)c(O)c(C)c1`, the Potency entry was “inactive”.
As for `O=[N+]([O-])c1cc(C(F)(F)F)ccc1Cl`, the Potency entry is “inactive”.
With `CCCCC(CC)COC(=O)c1ccc(C(=O)OCC(CC)CCCC)cc1` (stereo not given), the Potency result was “inactive”.
The same measure for `CC1(C)C(=O)N(Cl)C(=O)N1Cl`: “inactive”; for `CC(C=O)Cc1ccc(C(C)(C)C)cc1` (stereo not given): “inactive”; for `OCC(CO)(CO)CO`: “inactive”.
`Oc1ccc(Cc2ccccc2O)cc1`: the Potency entry was “inactive”.
Turning to `O=C(O)Cc1c[nH]c2ccccc12`, the Potency entry is “inactive”.
As to `NCCNCCNCCN`, the Potency entry was “inactive”.
For `OC[C@H]1O[C@@H](Oc2ccc(O)cc2)[C@H](O)[C@@H](O)[C@@H]1O`, the Potency entry was “inactive”.
Take `CCOC(=O)c1ccc(O)cc1`: the Potency entry is “inactive”.
To `CCCCCCCCCCCC(=O)N(C)CC(=O)O` belongs “inactive”.
On to `CC(=O)OC[C@H]1O[C@@](COC(C)=O)(O[C@H]2O[C@H](COC(C)=O)[C@@H](OC(C)=O)[C@H](OC(C)=O)[C@H]2OC(C)=O)[C@@H](OC(C)=O)[C@@H]1OC(C)=O`, for which the Potency entry was “inactive”.
On to `C=C(C)CC(C)(C)C`, for which the Potency entry is “inactive”.
`CC1=CC(=O)CC(C)(C)C1`: the Potency is 22.3 µM (active) and inactive.
`CCn1cc(C(=O)O)c(=O)c2cc3c(cc21)OCO3`: the Potency entry was “inactive”.
As to `CN1CCCC1=O`, the Potency result is “inactive”.
With `C=CC(=O)NCOCCCC`, the Potency result was “inactive”.
`CC(=O)OCc1ccc2c(c1)OCO2`: the Potency entry was “inactive”.
Turning to `O=C(c1ccccc1)c1ccc(O)c(O)c1O`, the Potency was 49 µM (active).
For the molecule `O=C(Cl)c1ccc(C(=O)Cl)cc1`, the Potency entry is “inactive”.
In the case of `Cc1ccccc1Cl`, the Potency entry was “inactive”.
As for `CC(O)CNCC(C)O` (stereo not given), the Potency result is “inactive”.
To `N[C@@H](Cc1cc(I)c(Oc2ccc(O)c(I)c2)c(I)c1)C(=O)O` belongs “inactive”.
On to `CC(=O)Nc1ccc(CC(=O)O)cc1`, for which the Potency entry is “inactive”.
